“And” between values parts separate entries of the source, which are not always exact repeats. Equal values may be shown once. Where a structure was tested more than once in an assay, its records may differ in their call. The source made the active and inactive calls. Rule for the calls: active = hit-call score of the fitted dose curve at least 0.9, where 1 is the maximum; inactive = score below 0.9.
Assays:
Details in all cases: mRNA level, 48 h; actives raise or lower the signal
[1] = read-out: flavin-containing dimethylaniline monooxygenases 3 (FMO3), FMO3 (gene 2328); assay: LTEA_HepaRG_FMO3: Life Technologies and Expression Analysis (LTEA) Assay for flavin-containing dimethylaniline monooxygenases 3 (FMO3) using HepaRG (AID 2283453);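 for AC50: differentiated human HepaRG liver cells in serum-free induction medium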
Summary of the method: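 FMO3 transcript quantified by TaqMan qRT-PCR against three housekeeping genes after 48 h chemical exposure of HepaRG cells. Eight-point half-log series, top 100 uM, 0.5% DMSO vehicle; phenobarbital 1mM induction control; up- or down-regulation fitted.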

[2] = read-out: Cytochrome P450 (CYP1A1), CYP1A1 (gene 1543); assay: LTEA_HepaRG_CYP1A1: Life Technologies and Expression Analysis (LTEA) Assay for Cytochrome P450 (CYP1A1) using HepaRG (AID 2283454)
Summary of the method: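 Differentiated HepaRG cells in serum-free induction medium were exposed in duplicate for 48 h to eight half-log concentrations up to 100 uM in 0.5% DMSO. CYP1A1 mRNA was quantified by TaqMan qRT-PCR, normalized to ACTB, GAPDH and POLR2A.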

[3] = read-out: CFLAR gene, CFLAR (gene 8837); assay: LTEA_HepaRG_CFLAR: Life Technologies and Expression Analysis (LTEA) Assay for CFLAR gene using HepaRG (AID 2283455)
Summary of the method: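 qRT-PCR read-out (Fluidigm/TaqMan) of CFLAR mRNA, normalized to three housekeeping genes, in differentiated human HepaRG cells after 48 h chemical exposure; 8-point half-log series from 100 uM in 0.5% DMSO; bidirectional curve fitting versus DMSO.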

[4] = read-out: Forkhead box O1 (FOXO1), FOXO1 (gene 2308); assay: LTEA_HepaRG_FOXO1: Life Technologies and Expression Analysis (LTEA) Assay for Forkhead box O1 (FOXO1) using HepaRG (AID 2283456)
Summary of the method: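 HepaRG, 48 h exposure, 8-pt half-log series from 100 uM in 0.5% DMSO, duplicates; Fluidigm qRT-PCR mRNA, housekeeping-normalised; bidirectional fit vs DMSO baseline.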

[5] = read-out: Forkhead box O3 (FOXO3), FOXO3 (gene 2309); assay: LTEA_HepaRG_FOXO3: Life Technologies and Expression Analysis (LTEA) Assay for Forkhead box O3 (FOXO3) using HepaRG (AID 2283459)
Summary of the method: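 qRT-PCR readout of FOXO3 transcript, normalized to three housekeeping genes (ACTB, GAPDH, POLR2A); gain or loss fitted against 0.5% DMSO vehicle. HepaRG cells, 48 h chemical exposure, 8-point half-log series, top 100 uM.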

[6] = read-out: ABC Transporter (ABCB1), ABCB1 (gene 5243); assay: LTEA_HepaRG_ABCB1: Life Technologies and Expression Analysis (LTEA) Assay for ABC Transporter (ABCB1) using HepaRG (AID 2283460)
Summary of the method: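 HepaRG, 48 h exposure, 8-pt half-log series from 100 uM, 0.5% DMSO vehicle, duplicates. Readout: ABCB1 transcript by Fluidigm TaqMan qRT-PCR, housekeeping-normalized; bidirectional curve fit vs DMSO baseline.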

[7] = read-out: growth arrest and DNA damage 45 (GADD45B), GADD45B (gene 4616); assay: LTEA_HepaRG_GADD45B: Life Technologies and Expression Analysis (LTEA) Assay for growth arrest and DNA damage 45 (GADD45B) using HepaRG (AID 2283461)
Summary of the method: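 Differentiated HepaRG cells, plated 48 h then switched to serum-free induction medium, were exposed 48 h in duplicate to eight half-log concentrations from 100 uM in 0.5% DMSO; mRNA quantified by qRT-PCR, normalized to ACTB/GAPDH/POLR2A, bidirectional fit versus DMSO.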

[8] = read-out: ABC Transporter (ABCC3), ABCC3 (gene 8714); assay: LTEA_HepaRG_ABCC3: Life Technologies and Expression Analysis (LTEA) Assay for ABC Transporter (ABCC3) using HepaRG (AID 2283462)
Summary of the method: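 HepaRG cells in serum-free induction medium were exposed for 48 h in duplicate to 8-point half-log concentrations topping at 100 uM in 0.5% DMSO. ABCC3 mRNA was measured by qRT-PCR normalized to ACTB, GAPDH and POLR2A, with bidirectional fitting versus DMSO.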

## C=CCC1=C(C)C(OC(=O)C2C(C=C(C)C)C2(C)C)CC1=O (configuration not stated)
[1]
  AC50: 80.2 µM (active)
  outcome: inactive
[2]
  AC50: 50 µM (active) and 31.8 µM (active) and 35.1 µM (active)
[3]
  outcome: inactive
[4]
  outcome: inactive
[5]
  outcome: inactive
[6]
  outcome: inactive
[7]
  outcome: inactive
[8]
  outcome: inactive

## CC1COC(Cn2cncn2)(c2ccc(Oc3ccc(Cl)cc3)cc2Cl)O1 (configuration not stated)
[1]
  AC50: 22.2 µM (active)
[2]
  AC50: 12.2 µM (active)
[3]
  outcome: inactive
[4]
  AC50: 30 µM (active)
[5]
  AC50: 79.2 µM (active)
[6]
  AC50: 81.4 µM (active)
[7]
  AC50: 9.92 µM (active)
[8]
  outcome: inactive

## COP(=S)(OC)Oc1nc(Cl)c(Cl)cc1Cl
[1]
  outcome: inactive
[2]
  AC50: 80.5 µM (active)
[3]
  outcome: inactive
[4]
  outcome: inactive
[5]
  outcome: inactive
[6]
  outcome: inactive
[7]
  outcome: inactive
[8]
  outcome: inactive

## CCOC(=O)C(Cl)Cc1cc(-n2nc(C)n(C(F)F)c2=O)c(F)cc1Cl (configuration not stated)
[1]
  outcome: inactive
[2]
  AC50: 61.9 µM (active)
[3]
  outcome: inactive
[4]
  outcome: inactive
[5]
  outcome: inactive
[6]
  AC50: 50 µM (active)
[7]
  outcome: inactive
[8]
  outcome: inactive

## Oc1ccccc1-c1ccccc1
[1]
  outcome: inactive
[2]
  outcome: inactive
[3]
  outcome: inactive
[4]
  outcome: inactive
[5]
  outcome: inactive
[6]
  outcome: inactive
[7]
  outcome: inactive
[8]
  outcome: inactive

## C#CCOS(=O)OC1CCCCC1Oc1ccc(C(C)(C)C)cc1 (configuration not stated)
[1]
  AC50: 27.2 µM (active)
[2]
  outcome: inactive
[3]
  AC50: 27.4 µM (active)
[4]
  AC50: 32 µM (active)
[5]
  outcome: inactive
[6]
  AC50: 50 µM (active)
[7]
  AC50: 14.9 µM (active)
[8]
  outcome: inactive

## Cc1c(F)c(F)c(COC(=O)C2C(/C=C(\Cl)C(F)(F)F)C2(C)C)c(F)c1F (configuration not stated)
[1]
  outcome: inactive
[2]
  AC50: 50 µM (active)
[3]
  outcome: inactive
[4]
  outcome: inactive
[5]
  outcome: inactive
[6]
  outcome: inactive
[7]
  outcome: inactive
[8]
  outcome: inactive

## COC(=O)c1ccccc1C(=O)OC
[1]
  outcome: inactive
[2]
  outcome: inactive
[3]
  outcome: inactive
[4]
  outcome: inactive
[5]
  outcome: inactive
[6]
  outcome: inactive
[7]
  outcome: inactive
[8]
  outcome: inactive

## C=CC1(C)OC(=O)N(c2cc(Cl)cc(Cl)c2)C1=O (configuration not stated)
[1]
  outcome: inactive
[2]
  AC50: 24.6 µM (active)
[3]
  outcome: inactive
[4]
  outcome: inactive
[5]
  outcome: inactive
[6]
  AC50: 9.71 µM (active)
[7]
  outcome: inactive
[8]
  outcome: inactive

## CNC(=S)S
[1]
  outcome: inactive
[2]
  AC50: 50 µM (active)
[3]
  outcome: inactive
[4]
  outcome: inactive
[5]
  outcome: inactive
[6]
  outcome: inactive
[7]
  outcome: inactive
[8]
  outcome: inactive

## O=C(Nc1ccccc1)Nc1ccnc(Cl)c1
[1]
  AC50: 69 µM (active)
[2]
  AC50: 23.7 µM (active)
[3]
  outcome: inactive
[4]
  outcome: inactive
[5]
  AC50: 25.3 µM (active)
[6]
  AC50: 84.3 µM (active)
[7]
  outcome: inactive
[8]
  AC50: 85.7 µM (active)

## CCOc1cc(Oc2ccc(C(F)(F)F)cc2Cl)ccc1[N+](=O)[O-]
[1]
  AC50: 50 µM (active)
[2]
  AC50: 9.84 µM (active)
[3]
  outcome: inactive
[4]
  outcome: inactive
[5]
  outcome: inactive
[6]
  outcome: inactive
[7]
  outcome: inactive
[8]
  outcome: inactive

## N#Cc1nn(-c2c(Cl)cc(C(F)(F)F)cc2Cl)c(N)c1S(=O)C(F)(F)F (configuration not stated)
[1]
  AC50: 54.9 µM (active)
[2]
  AC50: 14.9 µM (active)
[3]
  AC50: 50.2 µM (active)
[4]
  AC50: 87.4 µM (active)
[5]
  outcome: inactive
[6]
  AC50: 11.4 µM (active)
[7]
  AC50: 90.7 µM (active)
[8]
  outcome: inactive

## COC(=O)N(OC)c1ccccc1COc1ccn(-c2ccc(Cl)cc2)n1
[1]
  AC50: 75.7 µM (active)
[2]
  AC50: 13 µM (active)
[3]
  outcome: inactive
[4]
  AC50: 50 µM (active)
[5]
  outcome: inactive
[6]
  AC50: 11.6 µM (active)
[7]
  outcome: inactive
[8]
  outcome: inactive

## CCCCC(CC)COC(=O)c1ccccc1C(=O)OCC(CC)CCCC (configuration not stated)
[1]
  outcome: inactive
[2]
  AC50: 34.4 µM (active)
[3]
  outcome: inactive
[4]
  outcome: inactive
[5]
  outcome: inactive
[6]
  outcome: inactive
[7]
  outcome: inactive
[8]
  outcome: inactive

## CCOP(=S)(OCC)SCn1c(=O)oc2cc(Cl)ccc21
[1]
  outcome: inactive
[2]
  AC50: 53.7 µM (active)
[3]
  outcome: inactive
[4]
  outcome: inactive
[5]
  outcome: inactive
[6]
  outcome: inactive
[7]
  outcome: inactive
[8]
  outcome: inactive

## CCc1nn(C)c(C(=O)NCc2ccc(C(C)(C)C)cc2)c1Cl
[1]
  AC50: 14.2 µM (active)
[2]
  outcome: inactive
[3]
  AC50: 30.6 µM (active)
[4]
  AC50: 0.484 µM (active)
[5]
  outcome: inactive
[6]
  outcome: inactive
[7]
  outcome: inactive
[8]
  AC50: 0.296 µM (active)

## COc1ccc(C(c2ccc(OC)cc2)C(Cl)(Cl)Cl)cc1
[1]
  AC50: 79.5 µM (active)
[2]
  AC50: 22.6 µM (active)
[3]
  outcome: inactive
[4]
  outcome: inactive
[5]
  outcome: inactive
[6]
  outcome: inactive
[7]
  AC50: 61.8 µM (active)
[8]
  AC50: 77 µM (active)

## COP(N)(=O)SC (configuration not stated)
[1]
  outcome: inactive
[2]
  outcome: inactive
[3]
  outcome: inactive
[4]
  outcome: inactive
[5]
  outcome: inactive
[6]
  outcome: inactive
[7]
  outcome: inactive
[8]
  outcome: inactive

## CNC(=O)ON=CC(C)(C)SC
[1]
  outcome: inactive
[2]
  outcome: inactive
[3]
  outcome: inactive
[4]
  outcome: inactive
[5]
  outcome: inactive
[6]
  outcome: inactive
[7]
  outcome: inactive
[8]
  outcome: inactive

## N#Cc1cc(Br)c(O)c(Br)c1
[1]
  AC50: 12.7 µM (active)
[2]
  AC50: 73.6 µM (active)
[3]
  AC50: 10 µM (active)
[4]
  AC50: 40 µM (active)
[5]
  AC50: 13.7 µM (active)
[6]
  AC50: 12.1 µM (active)
[7]
  AC50: 27.1 µM (active)
[8]
  AC50: 9.48 µM (active)

## C=CCC1=C(C)[C@@H](OC(=O)[C@@H]2[C@@H](C=C(C)C)C2(C)C)CC1=O
[1]
  outcome: inactive
[2]
  AC50: 63 µM (active)
[3]
  outcome: inactive
[4]
  outcome: inactive
[5]
  outcome: inactive
[6]
  AC50: 0.086 µM (active)
[7]
  outcome: inactive
[8]
  AC50: 74.2 µM (active)

## CC(Oc1ccc(Cl)cc1Cl)C(=O)O (configuration not stated)
[1]
  outcome: inactive
[2]
  AC50: 50 µM (active)
[3]
  outcome: inactive
[4]
  outcome: inactive
[5]
  outcome: inactive
[6]
  outcome: inactive
[7]
  outcome: inactive
[8]
  outcome: inactive

## CCCCNC(=O)OCC#CI
[1]
  AC50: 50 µM (active)
[2]
  AC50: 50 µM (active)
[3]
  outcome: inactive
[4]
  outcome: inactive
[5]
  outcome: inactive
[6]
  outcome: inactive
[7]
  outcome: inactive
[8]
  outcome: inactive

## CCCCOC(=O)c1ccccc1C(=O)OCCCC
[1]
  outcome: inactive
[2]
  outcome: inactive
[3]
  outcome: inactive
[4]
  outcome: inactive
[5]
  outcome: inactive
[6]
  outcome: inactive
[7]
  outcome: inactive
[8]
  outcome: inactive

## OC(c1ccc(Cl)cc1)(c1cncnc1)c1ccccc1Cl (configuration not stated)
[1]
  AC50: 77.8 µM (active)
[2]
  AC50: 13 µM (active)
[3]
  outcome: inactive
[4]
  AC50: 79 µM (active)
[5]
  outcome: inactive
[6]
  AC50: 28.5 µM (active)
[7]
  AC50: 66.2 µM (active)
[8]
  outcome: inactive

## CS/C(C)=N/OC(=O)N(C)SN(C)C(=O)O/N=C(\C)SC
[1]
  outcome: inactive
[2]
  outcome: inactive
[3]
  outcome: inactive
[4]
  outcome: inactive
[5]
  outcome: inactive
[6]
  outcome: inactive
[7]
  outcome: inactive
[8]
  outcome: inactive

Reference: PubChem BioAssay (EPA / NIEHS)
